# PubChem BioAssay (NCATS)
# “And” between values parts separate entries of the source, which are not always exact repeats. Identical values can stand only once. Records with an inconclusive call do not appear. Where a structure was tested more than once in an assay, its records may differ in their call. The source made the active and inactive calls. Calls come from the whole dose curve; as a rule, active = well fitted curve in the direction sought with a large enough effect; inconclusive = small, poorly fitted or top-dose-only effect, or another doubt; inactive = no such curve, though single readings can be large; an effect the other way counts as inactive or inconclusive.
# Experiments:
# [1] = Viability qHTS for spleen associated tyrosine kinase inhibitor (SYKi) naive MV4-11 cells (AID 1963823); note: nearly all actives have a fitted effect of over 40% in size
# In short: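 qHTS, SYK inhibitor-naive MV4-11; 500 cells/well; 72 hr compound exposure, 37 C; CellTiter-Glo added, 10 min RT; luminescence read.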
# [2] = Viability qHTS for spleen associated tyrosine kinase inhibitor (SYKi) drug resistant MV4-11 cells (AID 1963824); note: nearly all actives have a fitted effect of over 35% in size
# In short: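 CellTiter-Glo luminescence, read 10 min after reagent addition, reports viability after a 72 hr compound exposure. Cells are an MV4-11 line made resistant to SYK inhibition, seeded at 500 per well onto compound-containing plates.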
# [3] = Cellular viability qHTS for adrenocortical cancer (ACC) cell line SW-13 (AID 1963989); conditions: SW-13 ACC cells viability, CellTiter-Glo, 48 h; activity (max response): stronger effect = lower value; note: nearly all actives have a fitted effect of over 65% in size;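 for activity (max response): cells grown in serum-free medium with ITS supplement; % is set by controls: 0 for no effect and ±100 for the full control effect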
# In short: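 SW-13 cells in ITS-supplemented serum-free DMEM were plated overnight, then exposed for 48 h at 37C to compound titrations (up to 46 uM final). Viability was read by CellTiter-Glo luminescence; four-parameter logistic fits gave IC50 and efficacy.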
# [4] = Cellular viability qHTS for adrenocortical cancer (ACC) cell line NCI-H295R (AID 1963990); note: nearly all actives have a fitted effect of over 60% in size
# In short: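 Luminescent ATP read-out (CellTiter-Glo, 20 min RT) after 48 h drug exposure of NCI-H295R cells; a titration up to 46 uM final. Data normalized to doxorubicin (100% inhibition) and DMSO (0%); 4-parameter fit gives IC50, max response.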
# Potency is the fitted concentration of half-maximal effect.
Compound,Potency [1],Potency [2],activity (max response) [3],Potency [4],Potency [3]
CCOCCn1c(N2CCCN(C)CC2)nc2ccccc21,inactive,inactive,-8.77% (inactive),inactive,
CN(C)C[C@@H]1CCn2cc(c3ccccc32)C2=C(C(=O)NC2=O)c2cn(c3ccccc23)CCO1,0.186 µM (active),0.417 µM (active),,31.6 µM (active),28.2 µM (active)
Nc1cc(-c2ccncc2)c[nH]c1=O,inactive,inactive,2.68% (inactive),inactive,
CCCNC(C)(C)COC(=O)c1ccccc1,inactive,inactive,-2.6% (inactive),inactive,
COc1ccc(CNc2nc(N(CCO)CCO)nc3c2ncn3C(C)C)cc1,4.11 µM (active),5.8 µM (active),,15.8 µM (active),8.91 µM (active)
CNC(=O)[C@H](Cc1c[nH]c2ccccc12)NC(=O)[C@@H](CC(=O)NO)CC(C)C,9.34 µM (active),10.5 µM (active),-15.7% (inactive),inactive,
Cn1ncc(Cl)c1-c1cc(C(=O)N[C@H](CN)Cc2ccc(F)c(F)c2)sc1Cl,9.2 µM (active) and 5.9 µM (active),11.6 µM (active) and 4.68 µM (active),,3.16 µM (active),8.91 µM (active)
O=C(CCN1CCN(CCO)CC1)N1c2ccccc2Sc2ccc(C(F)(F)F)cc21,inactive,inactive,-5.01% (inactive),inactive,
COc1cc(-c2ccc(=O)[nH]n2)ccc1OC(F)F,inactive,inactive,-6.02% (inactive),inactive,
COc1ccc(CCN2CCC(Nc3nc4ccccc4n3Cc3ccc(F)cc3)CC2)cc1,4.22 µM (active),8.41 µM (active),,14.6 µM (active),20.6 µM (active)
CCN1/C(=C/C(C)=O)Sc2ccc(OC)cc21,9.2 µM (active),8.2 µM (active),3.06% (inactive),inactive,
Cc1cc(O)cc2c1O[C@](C)(CCC[C@H](C)CCC[C@H](C)CCCC(C)C)CC2,inactive,inactive,7.62% (inactive),inactive,
CC(C)Oc1ccc(-c2nn([C@@H](C)c3oc4ccc(F)cc4c(=O)c3-c3cccc(F)c3)c3ncnc(N)c23)cc1F,14.8 µM (active),11.8 µM (active),7.73% (inactive),inactive,
CCOc1ccc(Cc2cc([C@@H]3O[C@H](CO)[C@@H](O)[C@H](O)[C@H]3O)ccc2Cl)cc1,inactive,18.6 µM (active),-2.91% (inactive),inactive,
O=S(=O)(Nc1ccc(-c2cccnc2)c2cccnc12)c1cccc(C(F)(F)F)c1,6.61 µM (active),5.25 µM (active),,3.98 µM (active),4.47 µM (active)
COC(=O)/C=C/C(=O)OC,inactive,inactive,-9.41% (inactive),inactive,
CCN(CC)CCCC(C)Nc1c2ccc(Cl)cc2nc2ccc(OC)cc12 (stereo not drawn),4.22 µM (active) and 2.82 µM (active),2.09 µM (active) and 3.99 µM (active),,14.1 µM (active),28.2 µM (active)
Cc1c(O)cccc1C(=O)N[C@@H](CSc1ccccc1)[C@H](O)CN1C[C@H]2CCCC[C@H]2C[C@H]1C(=O)NC(C)(C)C,23.7 µM (active),13.3 µM (active),,6.51 µM (active),20.6 µM (active)
CC(C)N(CCC(=O)c1ccc2ccccc2c1)Cc1ccccc1,2.35 µM (active),2.95 µM (active) and 1.84 µM (active),-18.6% (inactive),14.1 µM (active),
N=C(N)c1ccc2nc(-c3cc(CC(=O)N[C@@H](CC(=O)O)C(=O)O)cc(-c4cc(S(N)(=O)=O)ccc4O)c3O)[nH]c2c1,inactive,inactive,10.3% (inactive),inactive,
O=C(NCc1ccc(S(=O)(=O)c2cccc(C(F)(F)F)c2)cc1)c1cnc2[nH]ncc2c1,0.0118 µM (active),0.0105 µM (active),,0.0178 µM (active),0.0282 µM (active)
NS(=O)(=O)c1cc2c(cc1Cl)NC(C1CC3C=CC1C3)NS2(=O)=O (stereo not drawn),inactive,inactive,-7.72% (inactive),inactive,
CC(C)n1nc(-c2cc3cc(O)ccc3[nH]2)c2c(N)ncnc21,0.116 µM (active),668 nM (active) and 291 nM (active),,2.31 µM (active) and 10 µM (active),5.8 µM (active) and 14.1 µM (active)
Oc1cc(O)cc(/C=C/c2ccc(O)c(O)c2)c1,5.9 µM (active) and 5.17 µM (active),5.9 µM (active) and 2.59 µM (active),-23.2% (inactive),inactive,
O=C(O)C[C@H](O)C[C@H](O)/C=C/c1c(C2CC2)nc2ccccc2c1-c1ccc(F)cc1,461 nM (active) and 525 nM (active),164 nM (active) and 235 nM (active),,3.55 µM (active),3.16 µM (active)
CCOC(=O)c1cnc2c(cnn2CC)c1NN=C(C)C,inactive,inactive,7.42% (inactive),inactive,

Compound,Potency [1],Potency [2],activity (max response) [3],Potency [4],Potency [3]
O=C(O)C1=CO[C@@H](O[C@@H]2O[C@H](CO)[C@@H](O)[C@H](O)[C@H]2O)[C@@H]2C(CO)=CC[C@H]12,10.1 µM (active) and inactive,12.8 µM (active) and inactive,7.35% (inactive),inactive,
CCc1cc2c(cc1N1CCC(N3CCOCC3)CC1)C(C)(C)c1[nH]c3cc(C#N)ccc3c1C2=O,0.178 µM (active),0.632 µM (active),-11.5% (inactive),inactive,
COc1ccc(N2C(=O)N(c3c(C)cccc3Cl)Cc3cnc(Nc4ccc(C5CCN(C)CC5)cc4OC)nc32)nc1,0.934 µM (active),1.48 µM (active),,17.8 µM (active),2.24 µM (active)
Cc1noc(C)c1-c1ccc(-c2cc(C(N)=O)c(NC(N)=O)s2)c(O[C@H]2CCNC2)c1,2.31 µM (active),3.26 µM (active),-22.5% (inactive),inactive,
CN=C(NC#N)NCCSCc1csc(N=C(N)N)n1,inactive,inactive,7.67% (inactive),inactive,
O=C(O)CCc1nc(-c2ccccc2)c(-c2ccccc2)o1,inactive,inactive,-11.2% (inactive),inactive,
C[n+]1ccccc1/C=N/O,inactive,inactive,3.67% (inactive),inactive,
C/C=C/C[C@@H](C)C(=O)[C@H]1C(=O)N[C@@H](C(C)C)C(=O)N(C)CC(=O)N(C)[C@@H](CC(C)C)C(=O)N[C@@H](C(C)C)C(=O)N(C)[C@@H](CC(C)C)C(=O)N[C@@H](C)C(=O)N[C@H](C)C(=O)N(C)[C@@H](CC(C)C)C(=O)N(C)[C@@H](CC(C)C)C(=O)N(C)[C@@H](C(C)C)C(=O)N1C,6.45 µM (active),4.07 µM (active),4.11% (inactive),inactive,
Cc1cc(OCc2nnc(SC3CCCC3)n2-c2cccnc2)ccc1-c1ccc(S(C)(=O)=O)cc1,0.184 µM (active),0.116 µM (active),-6.15% (inactive),inactive,
Cn1cc(-c2c[nH]c3ncnc(N4CCOCC4)c23)cn1,13.2 µM (active),14.8 µM (active),0.0559% (inactive),inactive,
C#C[C@]1(O)CC[C@H]2[C@@H]3CCc4cc(O)ccc4[C@H]3CC[C@@]21C,inactive and 14.8 µM (active),inactive and 7.42 µM (active),,3.55 µM (active),7.94 µM (active)
Cc1cc(-c2nc3cc(F)ccc3s2)ccc1NC(=O)[C@@H](N)CCCCN,2.31 µM (active),2.59 µM (active),,17.8 µM (active),25.1 µM (active)
COc1cc(C)[nH]c(=O)c1CN1CCc2c(Cl)cc([C@H](OC)C3COC3)c(Cl)c2C1=O,inactive,inactive,-0.836% (inactive),inactive,
COc1ccc(S(=O)(=O)Nc2cc(-c3csc(C#N)c3)ccc2C)cc1,0.0833 µM (active),0.0934 µM (active),,0.0794 µM (active),0.0631 µM (active)
Cc1cccc(C)c1NC(=O)CC12CCCN1CCC2,inactive,inactive,1.71% (inactive),inactive,
CC(C)COC(=O)c1ccc(N)cc1,inactive,inactive,4.68% (inactive),inactive,
O=C1Nc2ccc(Cl)cc2[C@@](C#CC2CC2)(C(F)(F)F)O1,16.6 µM (active) and 5.17 µM (active),13.2 µM (active) and 5.8 µM (active),,22.4 µM (active),18.4 µM (active) and 25.1 µM (active)
O=C(O)CCCCCCCC(=O)O,inactive,inactive,10.6% (inactive),inactive,
O=C(NCCCNC(=O)c1ccc[nH]c1=O)c1cc(-c2ccccc2)on1,4.68 µM (active),4.68 µM (active),,15.8 µM (active),22.4 µM (active)
CSc1ccc(C(=O)/C=C/c2cc(C)c(OC(C)(C)C(=O)O)c(C)c2)cc1,3.03 µM (active),4.28 µM (active),,39.8 µM (active),35.5 µM (active)
CCO[C@@H]1OC(=O)C[C@@H]1NC(=O)[C@@H]1CCCN2C(=O)CC[C@H](NC(=O)c3nccc4ccccc34)C(=O)N12,inactive,inactive,-8.71% (inactive),inactive,
CN1CCC[C@@H]1c1cccnc1,inactive,inactive,-8.92% (inactive),inactive,
CC(=O)CC(c1ccc([N+](=O)[O-])cc1)c1c(O)c2ccccc2oc1=O (stereo not drawn),inactive,inactive,-8% (inactive),inactive,
CC(=O)Nc1ccc(C(=O)Nc2ccccc2N)cc1,5.63 µM (active) and 4.68 µM (active),3.55 µM (active) and 3.72 µM (active),,6.31 µM (active),11.2 µM (active)
C[C@]12C[C@H](O)[C@H]3[C@@H](CCC4=CC(=O)CC[C@@]43C)[C@@H]1CC[C@@H]2C(=O)CO,inactive,inactive,4.71% (inactive),inactive,
C=C1C(=O)O[C@H]2C[C@H](C)C(/C=C/C(C)=O)=CC[C@H]12,1.18 µM (active),0.934 µM (active),,7.94 µM (active),15.8 µM (active)
